Screening data from PubChem.
Resorufin fluor: compound fluoresces in the resorufin spectral region; Compound fluorescence, resorufin region 547/598 nm, buffer; hits give high values; max dye-equivalent concentration, M; actives 0.04% (n = 59,000); AID 588
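Dye-equivalent concentration values derive from comparing each well's 547/598 nm fluorescence against resorufin standards included on every plate. Incubation was 15 min at room temperature in 100 mM Tris, pH 8.0.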
A488 fluor: compound fluoresces in the A488 spectral region; AID 591; compound autofluorescence, A488 spectral region, dye equivalency; Compound Type: qHTS ECL - MLSMR; actives 0.1% (n = 59,000); max dye equivalency, M
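Readout is A488 dye-equivalent concentration, calibrated by a per-plate six-point Alexa 488 series. Compounds in 100 mM Tris buffer pH 8.0 were incubated 15 min at room temperature. Plates were imaged using 480 nm excitation/540 nm emission filters.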
Fluorescein fluor: fluorescein region autofluorescence; max fluorescein-equivalent concentration, M; AID 593; actives 0.91% (n = 59,000); Compound autofluorescence, 480/540 nm, fluorescein-equivalent; hits give high values; in the data active = max fluorescein-equivalent concentration above about 10 nM; inconclusive = between about 1.1 nM and that limit
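Each compound is tested across a concentration series in 100 mM Tris buffer at pH 8.0. After 15 min at room temperature, plates are imaged with 480 nm excitation and 540 nm emission filters, and intensities are converted to fluorescein-equivalent values.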
A647 fluor: compound fluoresces in the A647 spectral region. max dye-equivalent concentration, M. 59,000 tested, under 10 active. AID 592. Compound fluorescence, A647 channel (570/671 nm), Tris buffer;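 also: values scaled relative to a standard on each plate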
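Compound fluorescence was measured in 100 mM Tris buffer, pH 8.0, after 15 min at room temperature, using 570 nm excitation and 671 nm emission filters. Signal was normalized to a per-plate Alexa 647 standard curve and expressed as dye-equivalent concentration at each compound concentration.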
Rhodamine fluor: compound fluoresces in the rhodamine spectral region | Rhodamine-region fluorescence, 547/598 nm, Tris buffer; hits give high values | max dye-equivalent concentration, M | actives 0.05% (n = 59,000) | AID 594; in the data active = max dye-equivalent concentration above about 11 nM; inconclusive = between about 1.1 nM and that limit
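Steps: pin-transfer compounds into pH 8.0 Tris (100 mM), hold 15 min at room temperature, image with a 547/598 nm filter pair, and convert intensities to rhodamine-equivalent concentration using a six-point on-plate rhodamine series.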
Texas Red fluor: compounds fluorescent in Texas Red spectral region; max dye-equivalent concentration, M; Compound fluorescence, Texas Red channel, 547/618 nm; hits give high values; actives 0.06% (n = 59,000); in the data active = max dye-equivalent concentration above about 10 nM; inconclusive = between about 1.1 nM and that limit
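Spectral interference profiling: each compound concentration's relative fluorescence, read with a 547 nm excitation and 618 nm emission filter pair, was normalized to a per-plate Texas Red standard curve.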
Numbers without * were called inactive; i = inactive; ? = inconclusive. Sampled rows, rich in hits. Any-hit rate of the full collection: about 0.9%. Unless noted, no rule for the calls is given here.

SMILES	Resorufin fluor	A488 fluor	Fluorescein fluor	A647 fluor	Rhodamine fluor	Texas Red fluor
CN1C[C@@H](O)[C@@H](O)[C@@H](O)[C@@H]1CO	i	i	i	1e-09	i	i
COc1[nH]c(/N=C/c2ccccc2)c(C#N)c1C#N	?	?	3.6e-08M*	8e-09	?	?
CC(=O)c1ccc(N2C(=O)C3C(C2=O)C(C(=O)c2ccc(Cl)cc2)N2CCCC32)cc1 (stereo unspecified)	i	?	1.3e-07M*	1e-09	i	i
O=C(c1ccco1)N1CCN(c2nc3ccccc3n3nnnc23)CC1	i	i	1e-08M*	4.2e-08	i	?
CN1CCN(Cc2nc3cccc4c3c([n+]2[O-])-c2ccccc2-4)CC1	i	i	1.4e-08M*	1e-09	i	i
CCOC(=O)c1c2c(n3ccccc13)C(=O)c1ccccc1C2=O	i	i	?	1e-09	i	i
CCN1C(=O)c2cccc3c(S(=O)(=O)Nc4ncccc4C)ccc1c23	i	i	?	2.5e-08	i	i
N#Cc1ccc(CN2CCCC3(CCN(C(=O)c4ccncc4)CC3)C2)cc1	i	i	i	1e-09	i	i
CCOC(=O)c1c(C)[nH]c(C)c1C(=O)Cn1nnc(-c2ccccc2C)n1	i	i	1e-08M*	1e-09	i	i
CCOC(=O)c1oc2cc(O)ccc2c(=O)c1-c1csc(C)n1	i	i	?	1.7e-08	i	i
COc1ncc2nc(-c3cccs3)c(=O)n(CCC#N)c2n1	i	i	?	1.4e-08	i	i
CC(=O)Nc1ccc(S(=O)(=O)Nc2nc3ccccc3nc2Sc2nncn2C)cc1	i	i	1.4e-08M*	4.6e-09	i	i
CC(=O)[C@@H]1[C@H]2[C@@H](C(=O)[C@H]3OC[C@H]2O3)[C@@H]2C=Cc3ccccc3N12	i	i	1.1e-08M*	2.1e-08	i	?
O=S(=O)(NC1CCCCCC1)c1cccc2cccnc12	i	i	i	4.9e-09	i	i
O=c1c(-c2ccccc2)[n+]([O-])c2ccccc2n1O	i	i	1.7e-08M*	1e-09	i	i
O=S(=O)(Cc1ccccc1)N1CCc2ccccc21	1.6e-08M*	?	3.4e-08M*	7.6e-09	2.1e-08M*	2e-08M*
Cc1ccc(C2C3CN(C(C)C)CC=C3C(C#N)=C(N)C2(C#N)C#N)cc1 (stereo unspecified)	i	?	1e-07M*	6.2e-08	i	i
CCN(CC)c1ccc2cc(C(=O)Nc3cccnc3N3CCOCC3)c(=O)oc2c1	i	?	4e-08M*	1.6e-08	i	i
c1ccc2[nH]c(CN3CCCCCC3)nc2c1	i	i	?	4.5e-08	i	i
[N-]=[N+]=Nc1ccc(C(=O)CSC[C@@H](NC(=O)CC[C@@H](N)C(=O)O)C(=O)NCC(=O)O)cc1	i	i	?	1.3e-09	i	?
NC(=O)C1=CN([C@@H]2O[C@@H](COP(=O)(O)OP(=O)(O)OC[C@@H]3O[C@H](n4cnc5c(N)ncnc54)[C@@H](OP(=O)(O)O)[C@@H]3O)[C@H](O)[C@@H]2O)C=CC1	i	i	?	4.9e-08	i	i
Cc1ccc(N2C(=O)c3cccc4c(N5CCN(C)CC5)ccc(c34)C2=O)c2cccnc12	i	?	2.6e-08M*	1e-09	i	i
c1cncc(CNc2ncncc2-c2ccoc2)c1	i	i	?	4.5e-08	i	i
CC(=O)C1=C(C)OC(N)=C(C#N)C1c1ccco1 (stereo unspecified)	i	i	?	1e-09	i	i
COC(=O)c1ccc2c(c1)SC1=C(CCCC1=O)N2	1.9e-08M*	?	5.3e-08M*	6.8e-08	2e-08M*	2.1e-08M*
CCN(CC)c1ccc2c(c1)oc(=O)c1c(Cl)cc(=O)oc12	i	2.5e-08M*	4.8e-07M*	3.8e-08	i	i
COCCCNC(=O)C(C#N)c1nc2ccccc2nc1N1CCN(Cc2ccccc2)CC1 (stereo unspecified)	i	i	i	3e-08	i	i
